Results taken from the supplement of paper PMC7765376.
Whole data set: some 1,500 compounds, median “Excess HSA synergy score (sum over dose matrix of excess over highest single agent)” near 43, cut for the lowest 2% near -900. Many of the other results were omitted from the sample, so the lowest values are more common in it than they were.

Test system: PEO-1
Assay: Excess HSA synergy score (sum over dose matrix of excess over highest single agent) (score (summed % response)); higher = less synergy / more antagonism (negative = synergy)
Conditions: 72 h, read-out: viability/apoptosis luminescence (CellTiter-Glo or Caspase3-Glo / not stated per table)
[1] = matrix design: 6x6, 5-fold dilutions (primary screen)
[2] = matrix design: 10x10, 9-step dilutions (confirmatory)

Row | SMILES | Excess HSA synergy score [1] | Excess HSA synergy score [2]
1 | Cc1cnc(Nc2ccc(OCCN3CCCC3)cc2)nc1Nc1cccc(S(=O)(=O)NC(C)(C)C)c1 + CC[C@H](NC(=O)[C@H](C)NC)C(=O)N1C[C@@H](O)C[C@H]1Cc1c(-c2[nH]c3cc(F)ccc3c2C[C@@H]2C[C@H](O)CN2C(=O)[C@H](CC)NC(=O)[C@H](C)NC)[nH]c2cc(F)ccc12 [Birinapant] | 70.3 | 
2 | CC(C)c1cc(C(C)C)c(CC(=O)NS(=O)(=O)Oc2c(C(C)C)cccc2C(C)C)c(C(C)C)c1 [Avasimibe] + CC[C@H](NC(=O)[C@H](C)NC)C(=O)N1C[C@@H](O)C[C@H]1Cc1c(-c2[nH]c3cc(F)ccc3c2C[C@@H]2C[C@H](O)CN2C(=O)[C@H](CC)NC(=O)[C@H](C)NC)[nH]c2cc(F)ccc12 [Birinapant] | 95.2 | 
3 | CCN1CCN(CC(=O)Nc2ccc(-c3cccc4c(=O)cc(N5CCOCC5)oc34)c3sc4ccccc4c23)CC1 + CC[C@H](NC(=O)[C@H](C)NC)C(=O)N1C[C@@H](O)C[C@H]1Cc1c(-c2[nH]c3cc(F)ccc3c2C[C@@H]2C[C@H](O)CN2C(=O)[C@H](CC)NC(=O)[C@H](C)NC)[nH]c2cc(F)ccc12 [Birinapant] | 32 | 
4 | Cc1c(C(=O)Nc2ccc(N3C[C@@H](C)O[C@@H](C)C3)nc2)cccc1-c1ccc(OC(F)(F)F)cc1 [Sonidegib] + CC[C@H](NC(=O)[C@H](C)NC)C(=O)N1C[C@@H](O)C[C@H]1Cc1c(-c2[nH]c3cc(F)ccc3c2C[C@@H]2C[C@H](O)CN2C(=O)[C@H](CC)NC(=O)[C@H](C)NC)[nH]c2cc(F)ccc12 [Birinapant] | 68.2 | 
5 | COc1cc2c(cc1Cc1cccc(Cl)c1F)c(=O)c(C(=O)O)cn2[C@H](CO)C(C)C [Elvitegravir] + CC[C@H](NC(=O)[C@H](C)NC)C(=O)N1C[C@@H](O)C[C@H]1Cc1c(-c2[nH]c3cc(F)ccc3c2C[C@@H]2C[C@H](O)CN2C(=O)[C@H](CC)NC(=O)[C@H](C)NC)[nH]c2cc(F)ccc12 [Birinapant] | 326 | 
6 | CO[C@@]12[C@H](COC(N)=O)C3=C(C(=O)C(C)=C(N)C3=O)N1C[C@@H]1N[C@@H]12 [Mitomycin C] + CC[C@H](NC(=O)[C@H](C)NC)C(=O)N1C[C@@H](O)C[C@H]1Cc1c(-c2[nH]c3cc(F)ccc3c2C[C@@H]2C[C@H](O)CN2C(=O)[C@H](CC)NC(=O)[C@H](C)NC)[nH]c2cc(F)ccc12 [Birinapant] | -351 | -1240
7 | CC1=C(CO)C(=O)O[C@@H]([C@@H](C)[C@H]2CC[C@H]3[C@@H]4C[C@H]5O[C@]56[C@@H](O)C=CC(=O)[C@]6(C)[C@H]4CC[C@]23C)C1 [Withaferin A] + CC[C@H](NC(=O)[C@H](C)NC)C(=O)N1C[C@@H](O)C[C@H]1Cc1c(-c2[nH]c3cc(F)ccc3c2C[C@@H]2C[C@H](O)CN2C(=O)[C@H](CC)NC(=O)[C@H](C)NC)[nH]c2cc(F)ccc12 [Birinapant] | -42.3 | 
8 | Cc1cc(O)c2c3c4c(cc(O)c13)C(C)(C)C(=O)c1c(O)cc(O)c(c1-4)C2=O [Resistomycin] + CC[C@H](NC(=O)[C@H](C)NC)C(=O)N1C[C@@H](O)C[C@H]1Cc1c(-c2[nH]c3cc(F)ccc3c2C[C@@H]2C[C@H](O)CN2C(=O)[C@H](CC)NC(=O)[C@H](C)NC)[nH]c2cc(F)ccc12 [Birinapant] | -31.1 | 
9 | CCN(CC)CCOc1ccc(Nc2ncc3cc(-c4c(Cl)cccc4Cl)c(=O)n(C)c3n2)cc1 + CC[C@H](NC(=O)[C@H](C)NC)C(=O)N1C[C@@H](O)C[C@H]1Cc1c(-c2[nH]c3cc(F)ccc3c2C[C@@H]2C[C@H](O)CN2C(=O)[C@H](CC)NC(=O)[C@H](C)NC)[nH]c2cc(F)ccc12 [Birinapant] | -224 | -954
10 | CC(C)(OCc1nn(Cc2ccccc2)c2ccccc12)C(=O)O [Bindarit] + CC[C@H](NC(=O)[C@H](C)NC)C(=O)N1C[C@@H](O)C[C@H]1Cc1c(-c2[nH]c3cc(F)ccc3c2C[C@@H]2C[C@H](O)CN2C(=O)[C@H](CC)NC(=O)[C@H](C)NC)[nH]c2cc(F)ccc12 [Birinapant] | -236 | 
11 | Cc1ccc(/C=N/NC(=O)c2ccccc2Oc2ccccc2)o1 + CC[C@H](NC(=O)[C@H](C)NC)C(=O)N1C[C@@H](O)C[C@H]1Cc1c(-c2[nH]c3cc(F)ccc3c2C[C@@H]2C[C@H](O)CN2C(=O)[C@H](CC)NC(=O)[C@H](C)NC)[nH]c2cc(F)ccc12 [Birinapant] | 277 | 
12 | O=C(CO)N1CCC(c2n[nH]c(-c3ccc(Cl)cc3)c2-c2ccncn2)CC1 + CC[C@H](NC(=O)[C@H](C)NC)C(=O)N1C[C@@H](O)C[C@H]1Cc1c(-c2[nH]c3cc(F)ccc3c2C[C@@H]2C[C@H](O)CN2C(=O)[C@H](CC)NC(=O)[C@H](C)NC)[nH]c2cc(F)ccc12 [Birinapant] | 244 | 
13 | CCOc1ccc(Cc2cc([C@@H]3O[C@H](CO)[C@@H](O)[C@H](O)[C@H]3O)ccc2Cl)cc1 [Dapagliflozin] + CC[C@H](NC(=O)[C@H](C)NC)C(=O)N1C[C@@H](O)C[C@H]1Cc1c(-c2[nH]c3cc(F)ccc3c2C[C@@H]2C[C@H](O)CN2C(=O)[C@H](CC)NC(=O)[C@H](C)NC)[nH]c2cc(F)ccc12 [Birinapant] | 212 | 
14 | Nc1ccc(C(=O)Nc2cccc(-c3nc(N4CCOCC4)c4oc5ncccc5c4n3)c2)cn1 + CC[C@H](NC(=O)[C@H](C)NC)C(=O)N1C[C@@H](O)C[C@H]1Cc1c(-c2[nH]c3cc(F)ccc3c2C[C@@H]2C[C@H](O)CN2C(=O)[C@H](CC)NC(=O)[C@H](C)NC)[nH]c2cc(F)ccc12 [Birinapant] | -134 | 
15 | O=C(Nc1nnc(-c2ccco2)o1)c1cc(-c2ccccc2)nc2ccccc12 + CC[C@H](NC(=O)[C@H](C)NC)C(=O)N1C[C@@H](O)C[C@H]1Cc1c(-c2[nH]c3cc(F)ccc3c2C[C@@H]2C[C@H](O)CN2C(=O)[C@H](CC)NC(=O)[C@H](C)NC)[nH]c2cc(F)ccc12 [Birinapant] | 57.7 | 
16 | Cc1ccc(CN2CCNCC2)cc1NC(=O)CNc1ccc(F)c(F)c1 + CC[C@H](NC(=O)[C@H](C)NC)C(=O)N1C[C@@H](O)C[C@H]1Cc1c(-c2[nH]c3cc(F)ccc3c2C[C@@H]2C[C@H](O)CN2C(=O)[C@H](CC)NC(=O)[C@H](C)NC)[nH]c2cc(F)ccc12 [Birinapant] | 191 | 
17 | OCCC#Cc1nc(-c2ccc(F)cc2)c(-c2ccncc2)n1CCCc1ccccc1 + CC[C@H](NC(=O)[C@H](C)NC)C(=O)N1C[C@@H](O)C[C@H]1Cc1c(-c2[nH]c3cc(F)ccc3c2C[C@@H]2C[C@H](O)CN2C(=O)[C@H](CC)NC(=O)[C@H](C)NC)[nH]c2cc(F)ccc12 [Birinapant] | 286 | 
18 | COc1ccc(/C=C\c2cc(OC)c(OC)c(OC)c2)cc1NC(=O)[C@@H](N)CO [Ombrabulin] + CC[C@H](NC(=O)[C@H](C)NC)C(=O)N1C[C@@H](O)C[C@H]1Cc1c(-c2[nH]c3cc(F)ccc3c2C[C@@H]2C[C@H](O)CN2C(=O)[C@H](CC)NC(=O)[C@H](C)NC)[nH]c2cc(F)ccc12 [Birinapant] | -98.3 | 
19 | c1ccc2c(-c3cnn4cc(-c5ccc(N6CCNCC6)cc5)cnc34)ccnc2c1 + CC[C@H](NC(=O)[C@H](C)NC)C(=O)N1C[C@@H](O)C[C@H]1Cc1c(-c2[nH]c3cc(F)ccc3c2C[C@@H]2C[C@H](O)CN2C(=O)[C@H](CC)NC(=O)[C@H](C)NC)[nH]c2cc(F)ccc12 [Birinapant] | -53.9 | 
20 | CC(=O)NCCC(=O)N[C@@H](CCC(N)=O)C(=O)N[C@@H](CO)C(=O)N[C@@H](CCC(N)=O)C(=O)N[C@@H](CCC(N)=O)C(=O)N[C@H](C(=O)N[C@@H](Cc1ccccc1)C(=O)N[C@]1(C)CCCCCC/C=C\CCC[C@@](C)(C(=O)N[C@@H](CCC(N)=O)C(=O)N[C@@H](CC(N)=O)C(N)=O)NC(=O)[C@H](CC(C)C)NC(=O)[C@H](CC(C)C)NC(=O)[C@@H](CCCNC(=N)N)NC(=O)[C@H](Cc2c[nH]c3ccccc23)NC(=O)[C@H](CC(C)C)NC(=O)[C@H](CC(N)=O)NC1=O)[C@H](C)O + CC[C@H](NC(=O)[C@H](C)NC)C(=O)N1C[C@@H](O)C[C@H]1Cc1c(-c2[nH]c3cc(F)ccc3c2C[C@@H]2C[C@H](O)CN2C(=O)[C@H](CC)NC(=O)[C@H](C)NC)[nH]c2cc(F)ccc12 [Birinapant] | 168 | 
21 | CSc1cccc(Nc2ncc3cc(-c4c(Cl)cccc4Cl)c(=O)n(C)c3n2)c1 + CC[C@H](NC(=O)[C@H](C)NC)C(=O)N1C[C@@H](O)C[C@H]1Cc1c(-c2[nH]c3cc(F)ccc3c2C[C@@H]2C[C@H](O)CN2C(=O)[C@H](CC)NC(=O)[C@H](C)NC)[nH]c2cc(F)ccc12 [Birinapant] | -134 | 
22 | CCN1CCN(c2ccc(Nc3cc(N(C)C(=O)Nc4c(Cl)c(OC)cc(OC)c4Cl)ncn3)cc2)CC1 [Infigratinib] + CC[C@H](NC(=O)[C@H](C)NC)C(=O)N1C[C@@H](O)C[C@H]1Cc1c(-c2[nH]c3cc(F)ccc3c2C[C@@H]2C[C@H](O)CN2C(=O)[C@H](CC)NC(=O)[C@H](C)NC)[nH]c2cc(F)ccc12 [Birinapant] | -48.8 | 
23 | CC(C)OC(=O)C1=CN(C(=O)c2ccc(F)c(F)c2)CC(C)(C)c2c1[nH]c1ccccc21 [Turofexorate isopropyl] + CC[C@H](NC(=O)[C@H](C)NC)C(=O)N1C[C@@H](O)C[C@H]1Cc1c(-c2[nH]c3cc(F)ccc3c2C[C@@H]2C[C@H](O)CN2C(=O)[C@H](CC)NC(=O)[C@H](C)NC)[nH]c2cc(F)ccc12 [Birinapant] | 99.9 | 
